Data taken from PubChem BioAssay (Tox21).
Results filed as inconclusive are left out. A number with no mark means an inactive call. The call rests on the fitted dose curve; in most records, active means well fitted cell-killing curve with a large enough effect in the repeat runs; inconclusive means weak or mixed curves; inactive means flat fitted curve, though single readings scatter.

test: qHTS RealTime-Glo MT Cell Viability Assay in HepG2 cells - 16 hour (AID 1224885); details: RealTime-Glo luminescence; series mostly up to 76.8 µM; activity change, negative = cytotoxic: at the top concentration; further: nearly all actives have a fitted effect of over 50% in size
Description: U.S. Tox21 Program National Center for Advancing Translational Sciences [NCATS] NIH Chemical Genomics Center [NCGC] U.S. Environmental Protection Agency [EPA] National Institutes of Environmental Health Sciences [NIEHS] National Toxicology Program [NTP] U.S. Food and Drug Administration [FDA] Tox21 Assay Overview: Measure of cell viability is critical in the cell-base assay. Analysis of cell viability is necessary for the characterization of cell responses to cytotoxic drugs and environmental stress. A RealTime-Glo MT Cell Viability Assay to monitor cell viability in real time of continues cell culture during 40 hours of compound treatment was used to screen Tox21 10K library compounds in HepG2 cells. The RealTime-Glo MT Cell Viability Assay is a nonlytic, homogeneous, bioluminescent method to measure cell viability in real time using a simple, plate-based method. The assay involves adding NanoLuc luciferase and a cell-permeant prosubstrate to cells in culture. Viable cells reduce the proprietary prosubstrate to generate a substrate for NanoLuc luciferase. This substrate diffuses from cells into the surrounding culture medium, where it is rapidly used by the NanoLuc Enzyme to produce a luminescent signal. The signal correlates with the number of viable cells, making the assay well suited for cytotoxicity studies.
Tox21 Assay Protocol Summary: The mixture of HepG2 cell suspension and reagents were dispensed at 600cells/6 ul/well in 1536-well tissue culture treated black solid bottom plates using a Multidrop dispenser. After the assay plates were incubated at a 37 C/5% CO2 incubator for 5 hours, 23 nL of compounds dissolved in DMSO, positive and negative controls was transferred to the assay plate by a pintool work station. The plates were incubated at 37 C for 40 hours. The luminescence intensity were measured at 0h, 8h, 16h, 24h, 32h and 40h time points using ViewLux plate reader during compound treatment.
On the % scale 0 is the no-effect control and ±100 the full control effect.

Compared with `O=C(/C=C/c1ccccc1)NCCO`, `O=c1[nH]c(=O)c2ccccc2o1` is higher in “activity change, negative = cytotoxic” value: -0.304% [at 35.3 µM] for the first, 1.88% [at 35.3 µM] for the second.

First: NS(=O)(=O)c1cc2c(cc1Cl)NC(CC1CCCC1)NS2(=O)=O (stereo not given)
Second: COc1cc2c(Nc3ccc(Br)cc3F)ncnc2cc1OCC1CCN(C)CC1
The “activity change, negative = cytotoxic” value of the first is higher: 0.952% [at 35.3 µM] for the first, 0.441% [at 35.3 µM] for the second.

Going from `C[C@H]1O[C@H](O[C@H]2[C@H](O)[C@@H](O)[C@@H](O[C@H]3[C@H](O)[C@@H](O)[C@H](O)O[C@@H]3CO)O[C@@H]2CO)[C@H](O)[C@@H](O)[C@@H]1N[C@H]1C=C(CO)[C@@H](O)[C@H](O)[C@H]1O` to `CN[C@@H]1[C@@H](O)[C@@H](O[C@@H]2[C@H](O)[C@H](O[C@H]3OC(CN)=CC[C@H]3N)[C@@H](N)C[C@H]2N)OCC1(C)O` (stereo not given in full), the “activity change, negative = cytotoxic” value falls from 2.5% [at 35.3 µM] to -0.0024% [at 35.3 µM].

Compared with `CCNC(=O)NCCCOc1cccc(CN2CCCCC2)c1`, `C=CCOc1cc(Cl)ccc1C(=O)NCCN(CC)CC` is higher in “activity change, negative = cytotoxic” value: 0.0365% [at 35.3 µM] for the first, 1.07% [at 35.3 µM] for the second.

Compared with `O=P(O)(O)OCC(O)CO` (stereo not given), `C=CCOCC(CO)(COCC=C)COCC=C` is higher in “activity change, negative = cytotoxic” value: -1.21% [at 35.3 µM] for the first, 1.83% [at 35.3 µM] for the second.

First: C=CCOc1c(Br)cc(C(C)(C)c2cc(Br)c(OCC=C)c(Br)c2)cc1Br
Second: Cc1nc2n(c(=O)c1CCN1CCC(C(=O)c3ccc(F)cc3)CC1)CCS2
The “activity change, negative = cytotoxic” value of the first is higher: 0.709% [at 35.3 µM] for the first, -4.49% [at 35.3 µM] for the second.

Going from `CC(=O)Nc1ncc([N+](=O)[O-])s1` to `NCCc1ccn[nH]1`, the “activity change, negative = cytotoxic” value rises from -0.0822% [at 35.3 µM] to 3.73% [at 35.3 µM].

With `CC(C)SCc1ccco1` the “activity change, negative = cytotoxic” value was 1.11% [at 35.3 µM].

Compared with `CCCCCCCCC(=O)OCC`, `CCOC(=O)CCCCCCCCC(=O)OCC` is higher in “activity change, negative = cytotoxic” value: 2.29% for the first, 3.29% for the second.

First: F[Si-2](F)(F)(F)(F)F
Second: FC(F)(F)/C(=N\OCC1OCCO1)c1ccc(Cl)cc1
The “activity change, negative = cytotoxic” value of the first is higher: 0.849% for the first, 0.34% for the second.

Going from `O=C(c1ccc2c(c1)C(=O)OC2=O)c1ccc2c(c1)C(=O)OC2=O` to `COc1ccc(N=Nc2cc(C)c(N=Nc3ccc(S(=O)(=O)O)cc3)cc2OC)cc1`, the “activity change, negative = cytotoxic” value falls from 0.717% to -7.62%.

Going from `CCC(C)(CCC(C)C)C(=O)[O-].CCC(C)(CCC(C)C)C(=O)[O-].[Zn+2]` (stereo not given) to `CC(C)CCCCCCOC(=O)C1CCCCC1C(=O)OCCCCCCC(C)C` (stereo not given), the “activity change, negative = cytotoxic” value falls from 0.216% to 0.148%.

Compared with `CC(C)CCCC(C)CC=O` (stereo not given), `CC1=CC[C@H](CC=O)C1(C)C` is higher in “activity change, negative = cytotoxic” value: 2.93% for the first, 3.51% for the second.

Going from `Nc1cc(S(=O)(=O)O)ccc1S(=O)(=O)O` to `O=S(=O)(O)SSS(=O)(=O)O`, the “activity change, negative = cytotoxic” value falls from 1.92% to 0.848%.

Compared with `C=C(C)C(=O)OCCCCCCOC(=O)C(=C)C`, `CCCOC(=O)CCCCC(=O)OCCC` is higher in “activity change, negative = cytotoxic” value: -3.56% for the first, -0.0235% for the second.

Going from `CCc1nccnc1C` to `CCC(C)N` (stereo not given), the “activity change, negative = cytotoxic” value falls from 3.86% to 2.26%.

Going from `CC(C)=CC(C)(C)C` to `C/C=C(\C)C(=O)OCC/C=C\CC`, the “activity change, negative = cytotoxic” value rises from 0.24% to 1.8%.

First: OCCCCCCCl
Second: CCCCCCCCCCCCCC(=O)OC
The “activity change, negative = cytotoxic” value of the first is lower: -0.261% for the first, 0.764% for the second.

First: C1=CCC(c2ccccc2)CC1 (stereo not given)
Second: CC(=O)/C=C/c1ccco1
The “activity change, negative = cytotoxic” value of the first is higher: 0.86% for the first, 0.611% for the second.

For `CCCCC[Si](OCC)(OCC)OCC`, the “activity change, negative = cytotoxic” value was 0.762%.

Compared with `C=CCCCCCCCCCCC`, `O=CO` is lower in activity change, negative = cytotoxic: -0.787% [at 6.97 µM] for the first, -5.47% [at 6.97 µM] for the second.
